# Test results taken from paper PMC4336329 (PLoS ONE, 2015).
# In all, about 310,000 compounds went through this assay and about 2,200 (0.71%) showed an effect of 50% or more. The effect is printed as a negative number. The entries come from a sample that favours strong results as a whole.
# Molecular target: human ether-à-go-go-related gene (hERG) potassium channel (human, UniProt Q12809)
# Experiment: primary screen, population patch clamp on CHO cells stably expressing hERG; higher = less effect of the substance
# Chain of human ether-à-go-go-related gene (hERG) potassium channel (Q12809 whole entry, looked up): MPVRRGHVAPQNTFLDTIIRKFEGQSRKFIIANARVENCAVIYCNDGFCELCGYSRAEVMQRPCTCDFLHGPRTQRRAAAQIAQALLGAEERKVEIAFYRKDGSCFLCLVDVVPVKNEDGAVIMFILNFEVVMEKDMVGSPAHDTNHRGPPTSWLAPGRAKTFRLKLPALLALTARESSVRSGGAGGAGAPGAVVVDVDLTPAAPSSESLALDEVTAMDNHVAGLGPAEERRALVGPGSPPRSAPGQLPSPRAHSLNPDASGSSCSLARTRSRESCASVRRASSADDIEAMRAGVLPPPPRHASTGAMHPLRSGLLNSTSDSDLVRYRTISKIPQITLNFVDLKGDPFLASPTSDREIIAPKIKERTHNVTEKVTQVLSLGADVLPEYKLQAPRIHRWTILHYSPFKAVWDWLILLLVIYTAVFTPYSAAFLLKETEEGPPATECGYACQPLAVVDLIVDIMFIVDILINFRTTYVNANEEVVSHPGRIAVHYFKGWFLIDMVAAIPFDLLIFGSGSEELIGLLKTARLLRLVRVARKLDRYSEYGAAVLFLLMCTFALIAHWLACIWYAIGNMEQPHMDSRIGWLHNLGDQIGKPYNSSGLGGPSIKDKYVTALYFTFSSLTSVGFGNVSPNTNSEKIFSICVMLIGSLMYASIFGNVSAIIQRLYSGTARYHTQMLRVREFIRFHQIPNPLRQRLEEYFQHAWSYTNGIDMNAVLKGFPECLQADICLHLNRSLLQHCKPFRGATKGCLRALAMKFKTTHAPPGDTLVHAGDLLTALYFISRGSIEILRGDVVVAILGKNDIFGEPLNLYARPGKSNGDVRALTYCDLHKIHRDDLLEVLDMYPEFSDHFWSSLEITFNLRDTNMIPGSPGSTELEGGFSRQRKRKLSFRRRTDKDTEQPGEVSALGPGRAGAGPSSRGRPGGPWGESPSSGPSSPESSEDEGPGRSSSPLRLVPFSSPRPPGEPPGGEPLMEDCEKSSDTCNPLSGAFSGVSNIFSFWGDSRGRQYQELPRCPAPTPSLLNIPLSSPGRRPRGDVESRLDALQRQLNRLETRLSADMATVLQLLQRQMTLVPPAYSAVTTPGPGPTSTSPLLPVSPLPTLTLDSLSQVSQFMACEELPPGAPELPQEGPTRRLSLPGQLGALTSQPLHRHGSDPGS
row,Structure (SMILES),"hERG current change (%, negative = inhibition) at 1uM"
1,CC(NC(=O)c1cc2c(=O)n3ccccc3nc2n(CC2CCCO2)c1=N)c1ccccc1 (stereo not shown),-72.3%
2,Cc1oc(-c2cccc(Cl)c2)nc1CN1CCC(C(=O)NCc2cccnc2)CC1,-13%
3,CCOc1ccc(NC(=O)CN2CCN(CC(=O)Nc3ccc(C(=O)OC)cc3)CC2)cc1,-48%
4,Br.CC1CC(C)CN(CC(=O)c2ccc(OC(F)F)cc2)C1 (stereo not shown),-96.1%
5,CC(=O)c1cc(CN2CCC(n3nccc3NC(=O)c3ccccc3C)CC2)cs1,-15.8%
6,COc1cccc(NC(C)=[N+](C)CCNS(=O)(=O)c2ccc(Cl)cc2)c1.[I-],-36.6%
7,CCCCNC(C(=O)Nc1ccc([N+](=O)[O-])cc1Br)c1ccccc1 (stereo not shown),10.5%
8,Cc1ccc(S(=O)(=O)Nc2cccc(Cl)c2)cc1NC(=O)c1cccnc1,5.21%
9,COCCN(Cc1cc2cc(C)ccc2n2nnnc12)C(=S)Nc1ccccc1C,17%
10,CCc1ccc2oc(-c3cc(N)ccc3O)nc2c1,9.06%
11,CCCCCCCN1CCC(=O)N([C@H](CO)c2ccccc2)CC1,-25.8%
12,COC(C(=O)Nc1ccc(S(=O)(=O)Nc2c(C)cccc2C)cc1)c1ccccc1 (stereo not shown),-69.6%
13,COc1ccc(-c2cc(C3CCN(Cc4cccc(C(F)(F)F)c4)CC3)[nH]n2)cc1,-13%
14,Cc1ccc(S(=O)(=O)N2CCCC(C(=O)NNCC(=O)Nc3cc(F)ccc3F)C2)cc1 (stereo not shown),-0.56%
15,CCOc1ccc(C(=O)NCC(=O)N2CCN(C/C=C/c3ccccc3)CC2)cc1OCC,-1.35%
16,CCN1CCN(C(=S)c2ccc(SC)cc2)CC1,-18%
17,O/N=C(\COc1ccccc1O)c1ccccc1,-0.796%
18,CCN(CC)CCN(C(=O)C1=COCCO1)c1nc2c(OC)ccc(OC)c2s1.Cl,-84.9%
19,NS(=O)(=O)c1ccc(CCNC(=O)c2ccccc2F)cc1,4.79%
20,NC(=O)c1ccc(-c2nnn(CC(=O)N(C3CCCCC3)C3CCS(=O)(=O)C3)n2)cc1 (stereo not shown),9.79%
21,COc1cc(CN2CCC(C)CC2)ccc1OCc1ccccc1.O=C(O)C(=O)O,-3.21%
22,O=C(OCC(=O)N1CCCC1)c1c(Cl)ccc(Cl)c1Cl,9.45%
23,CCn1c(SCC(=O)Nc2nonc2C)nnc1-c1ccoc1C,7.63%

row,Structure (SMILES),"hERG current change (%, negative = inhibition) at 1uM"
1,O=C(NC1CCN(Cc2ccccc2)CC1)C1CCCN(c2nnc(-n3cccc3)s2)C1 (stereo not shown),-65.2%
2,O=C(COC(=O)c1ccco1)NCC1CCCO1 (stereo not shown),-0.29%
3,O=C(Nc1cc(C(F)(F)F)ccc1Cl)C(NCc1ccccc1)c1ccccc1 (stereo not shown),15.6%
4,O=C(NC1CC1)c1ccc(S(=O)(=O)NC2CCCCCC2)cc1,2.1%
5,CCOc1ccc(C(=O)c2cnc3ccccc3c2N2CCN(CC)CC2)cc1,-43.9%
6,Cc1cc(N2C(=O)C(O)=C(C(=O)c3cccs3)C2c2ccc(F)cc2)no1 (stereo not shown),14.8%
7,CC(=O)c1c(C)[nH]c(C(=O)OCC(=O)Nc2ccc(Cl)c(S(=O)(=O)N(C)C)c2)c1C,-2.69%
8,Cc1sc2nc(CN3CCCC3)nc(N3CCN(S(=O)(=O)c4cccs4)CC3)c2c1C,-65.2%
9,CCOc1ccc(NC(=O)CN(C)C(=O)c2ccc(NC3CC3)c([N+](=O)[O-])c2)cc1OCC,-18.3%
10,Cc1cc(C)nc(N2CCC(CNC(=O)CCc3ccccc3)CC2)n1,20.4%
11,CCOC(=O)C1(CCc2ccccc2)CCN(Cc2c(O)cccc2OC)CC1,-28.7%
12,COc1cc(C(=O)NC2Cc3ccccc3C2)ccc1OC1CCN(C(C)=O)CC1,9.82%
13,CC(C)(C)OC(=O)N[C@H](C(=O)OC(C)(C)C)c1ccc(C(F)(F)F)cc1,12.8%
14,O=C(N/C(=C\c1cccc([N+](=O)[O-])c1)C(=O)N1CCOCC1)c1cccc(Br)c1,7.37%
15,CCN(CC(=O)Nc1c(C(=O)OC)[nH]c2ccccc12)c1ccc2c(c1)OCO2,12.1%
16,COc1ccc(/C=N/NC(=O)c2cccnc2)cc1CN1CCc2cc(OC)c(OC)cc2C1C (stereo not shown),1.82%
17,COc1ccc(CN2CCC(C(=O)Nc3ccc(Oc4ccccc4)nc3)CC2)cc1F,-37.8%
18,N#Cc1ccccc1OCCCN1CCC(Cc2ccccc2)CC1.O=C(O)C(=O)O,-83%
19,N#Cc1ccc(NC(=O)c2cc(S(=O)(=O)N3CCOCC3)ccc2N2CCCC2)cc1,-58.9%
20,CC1CCN(CCCn2c(=S)[nH]c3ccccc3c2=O)CC1,-13.5%
21,O=C(O)CSc1nnc(SCc2cccc3ccccc23)s1,6.81%
22,Cc1cccc(NS(=O)(=O)c2cccc([N+](=O)[O-])c2)n1,13.7%
23,CCN(CC)/C(=N\S(=O)(=O)c1ccccc1C)c1ccccc1,-5.09%
